Compounds with a hit are over-represented: about 10% of the library has one in this group of screens.
HPGD inh: qHTS Assay for Inhibitors of HPGD (15-Hydroxyprostaglandin Dehydrogenase); 15-hydroxyprostaglandin dehydrogenase [NAD(+)] (Homo sapiens), P15428; purified HPGD, NADH fluorescence kinetic, PGE2 substrate; Potency, µM, actives largely listed as inhibitors; actives 4.3% (n = 150,000); active = well fitted inhibition curve with a large enough effect, not every such curve was filed as active; inconclusive = small, poorly fitted or top-dose-only effect, or another doubt; inactive = no such curve, though single readings can be large or run the other way
Target sequence (P15428 whole entry, looked up): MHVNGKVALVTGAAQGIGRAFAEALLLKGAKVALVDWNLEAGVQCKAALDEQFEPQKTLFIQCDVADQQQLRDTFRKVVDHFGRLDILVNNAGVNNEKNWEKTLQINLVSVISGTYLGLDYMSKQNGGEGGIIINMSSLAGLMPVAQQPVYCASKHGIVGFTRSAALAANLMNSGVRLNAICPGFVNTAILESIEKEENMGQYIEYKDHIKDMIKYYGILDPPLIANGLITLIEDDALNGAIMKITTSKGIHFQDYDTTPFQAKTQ
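20 nM HPGD preincubated 15 min at room temperature with compound in 50 mM Tris-HCl pH 8, 0.01% Tween 20. Started with 1 mM NAD+ and 30 uM prostaglandin E2; NADH fluorescence (360/450 nm) read 5 times over 30-s intervals, last minus first.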
ALDH1A1 inh: qHTS Assay for Inhibitors of Aldehyde Dehydrogenase 1 (ALDH1A1); Aldehyde dehydrogenase 1A1 (Homo sapiens), P00352; Purified ALDH1A1, NADH fluorescence, propionaldehyde substrate; Potency, µM (series often up to 75.3 µM), usual class: inhibitors; actives 7.3% (n = 220,000); AID 1030, 2008; active = well fitted inhibition curve with a large enough effect, not every such curve was filed as active; inconclusive = small, poorly fitted or top-dose-only effect, or another doubt; inactive = no such curve, though single readings can be large or run the other way
ALOX12 inhib: qHTS Assay for Inhibitors of 12-hLO (12-human lipoxygenase) | Polyunsaturated fatty acid lipoxygenase ALOX12 (Homo sapiens), P18054 | purified 12-hLO, xylenol orange hydroperoxide absorbance | Potency, µM (top dose mostly 57.1 µM), usual class: inhibitors | actives 0.12% (n = 150,000); also: nearly all actives have a fitted effect of over 55% in size
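Xylenol orange chromogenic assay: hydroperoxide from 12hLO oxidises Fe(II), giving red-shifted Fe(III)-XO absorbance. Conditions: 150 nM enzyme, 40 uM arachidonic acid, 25 mM Hepes pH 7.0, 0.01% Triton X-100, 30 min, room temperature.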
GLA spleen mod: qHTS Assay for Inhibitors and Activators of Human alpha-Galactosidase From Spleen Homogenate; human spleen homogenate, 4MU-alpha-Gal fluorescence, 40 min; Potency, µM (titrated, usually from 80 µM), most hits filed as inhibitors; actives 0.008% (n = 240,000)
Target sequence (P06280 32-429 limits assumed): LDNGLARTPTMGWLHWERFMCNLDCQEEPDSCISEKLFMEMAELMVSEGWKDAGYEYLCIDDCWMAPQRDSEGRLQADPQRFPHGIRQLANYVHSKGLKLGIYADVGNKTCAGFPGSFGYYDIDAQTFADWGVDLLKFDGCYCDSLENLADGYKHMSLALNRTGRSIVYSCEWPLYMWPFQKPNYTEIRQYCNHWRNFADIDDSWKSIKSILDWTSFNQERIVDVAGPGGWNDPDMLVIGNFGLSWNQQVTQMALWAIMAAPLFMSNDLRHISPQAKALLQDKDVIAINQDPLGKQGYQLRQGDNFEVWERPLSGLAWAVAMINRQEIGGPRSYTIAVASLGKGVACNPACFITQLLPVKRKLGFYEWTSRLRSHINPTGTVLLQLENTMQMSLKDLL
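qHTS titration in buffer at pH 5.0. Alpha-galactosidase activity in spleen homogenate was measured via 4-methylumbelliferone release from 1 mM fluorogenic substrate after 40 min at 37C and a pH 10 stop. AC50 came from Hill fits of control-normalized data.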
PNC assembly inh: High Content Assay for Compounds that inhibit the Assembly of the Perinucleolar Compartment; activity change (PNC), negative = inhibition, % at 10 µM; PC3M PTB-GFP, PNC prevalence imaging, 16 h; hits give low values; actives 3.1% (n = 140,000);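 active = readout at or below -70, meaning at least 70% loss of cells showing the perinucleolar compartment, a nuclear body marking cancer cells; inconclusive = readout between -30 and a set limit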
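PC3M cells stably expressing PTB-GFP, 750–1000 cells/well, treated 16 h at 37 °C with compound (23 nl of library stock), in duplicate. After paraformaldehyde fixation and Hoechst stain, imaged at 20x; PNC prevalence scored by image analysis.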
GLA inh pH 4.5: qHTS Assay for Inhibitors of Human alpha-Galactosidase at pH 4.5; purified enzyme, 4-MU-alpha-Gal fluorescence, pH 4.5; activity change, negative = inhibition, % at 105 µM; 230,000 tested, under 10 active
Numbers stand for hits; - = inactive; ? = inconclusive; . = not tested or not shown; [ ] = remark or other dose. Unless noted, calls follow the shape of the dose curve; as a rule, active = well fitted curve in the direction sought with a large enough effect; inconclusive = small, poorly fitted or top-dose-only effect, or another doubt; inactive = no such curve, though single readings can be large; an effect the other way counts as inactive or inconclusive.

SMILES	HPGD inh	ALDH1A1 inh	ALOX12 inhib	GLA spleen mod	PNC assembly inh	GLA inh pH 4.5
O=C(c1ccccc1)c1ccc(C(=O)N2CCOCC2)cc1	7.9µM	-	-	-	-	-
Oc1c(N=NC(=S)Nc2ccccc2F)c2ccccc2n1Cc1ccc(F)cc1	.	16µM	.	-	.	-
CCN1/C(=C/C(=O)c2ccco2)Sc2ccccc21	-	25µM	?	-	-	-
CC(=O)Nc1ccc(S(=O)(=O)Oc2ccc(C=O)cc2)cc1	-	28µM	-	-	-	-
CCC(C)Nc1ccc(NC(C)CC)cc1 (configuration not stated)	-	8.91µM	-	-	.	.
CN[C@]1(C)[C@@H]2CC[C@@H](C2)C1(C)C	.	.	-	.	.	.
CCN(CC)c1ccc(C=NCCc2ccc(S(N)(=O)=O)cc2)cc1	.	0.13µM	.	-	.	-
CCCn1c(NCc2cccc(OC)c2O)nc2ccccc21	-	6.3µM	-	-	?	-
CCN(CC)CCNC(C(=O)Nc1cc(C(F)(F)F)ccc1Cl)c1ccccc1 (configuration not stated)	-	?	-	-	-	-
COC(=O)CC1[C@@]2(C)C[C@@]34OC5(C)OC6(CC[C@@]7(C)C(c8ccoc8)OC(=O)C(C(C)=O)C7[C@]6(O5)C(O)[C@@]3(O)C2O)[C@]14C (some centres not stated)	-	-	-	-	.	-
CSc1ccccc1C(=O)NCCSC(C)(C)C	25µM	-	-	-	-	-
N#Cc1cccc(-c2cc(NCc3ccccc3)ncn2)c1	.	?	.	-	.	.
CC(C)CN(CC(C)C)CC(O)COc1ccc([N+](=O)[O-])cc1 (configuration not stated)	-	-	-	-	-	?
CCOC(=O)c1ccc(N=CC2=C(O)CC(C)(C)CC2=O)cc1	?	?	-	-	-	-
Cn1c(=O)c(=O)n(C)c2cc(S(=O)(=O)NCCOc3ccccc3)ccc21	.	?	.	-	.	-
CC1=C(SCCC#N)S/C(=C2\SC(C)=C(SCCC#N)S2)S1	18µM	5µM	?	-	-	-
CCCNC(=O)OC[C@@H]1O[C@H](CCO/N=C\[C@@H](OC)[C@H](C)/C=C\CC(=O)OC)C=C[C@@H]1Oc1ccc(OC)cc1	.	-[13.5 µM]	.	-[17.5 µM]	.	.
COc1ccccc1-n1cnnc1SCC(=O)c1cc(C)n(Cc2cccs2)c1C	-	1.26µM	-	-	?	-
COc1ccc(C(C#N)Nc2ccccc2)cc1 (configuration not stated)	-	?	-	-	?	-
O=C(CN1CC(c2ccccc2)CC1=O)OCc1ccccc1F (configuration not stated)	-	8.91µM	-	-	-90.9	-
CC(C)CC1(C(=O)NCC2CC2)C=CCN1C(=O)c1ccccc1 (configuration not stated)	18µM	25µM	-	-	.	-
COc1ccc(-c2cc(C(=O)N/N=C/c3ccc(O)cc3)[nH]n2)cc1	?	13µM	-	.	.	.
CCOc1ccc(/C=C/C(=O)c2cc(Br)ccc(=O)c2O)cc1	?	?	-	-	?	-
Cc1ccc(C(=O)N2NC(c3ccc(F)cc3)C3C(=O)N(c4ccc(C)cc4)C(=O)C32)cc1 (configuration not stated)	-	-	-	-	-	-
O=C(CN1CCC(NC(=O)c2ccco2)CC1)Nc1cccc2ccccc12	-	-	-	-	-100	-
SMILES	HPGD inh	ALDH1A1 inh	ALOX12 inhib	GLA spleen mod	PNC assembly inh	GLA inh pH 4.5
COc1ccccc1-c1cc(C(F)(F)F)nc(S(C)(=O)=O)n1	25µM	-	-	-	?	-
CCCOc1ccccc1Cn1c(=O)oc2ccc(C)cc21	25.1µM	?	-	-	?	-
CC(=O)Nc1ccc(NC(=O)C(C)Oc2ccc(Cl)cc2Cl)cc1 (configuration not stated)	.	-	.	-	.	-
CC(NC(=O)C1CCCC1)C1CC2CCC1C2 (configuration not stated)	28.2µM	-	-	-	-	-
CN1C(=O)C(O)(CC(=O)c2ccc3c(c2)OCO3)c2ccccc21 (configuration not stated)	-	-	-	-	-	-
O=C(/C=C/c1ccc(Cl)cc1)NCCN1CCOCC1	-	-	-	-	-	-
CC(C)[C@H]1COC(c2cccc([N+](=O)[O-])c2)=N1	-	-	-[0.00818 µM]	-	.	-
CN(C)S(=O)(=O)c1cccc(C(=O)Nc2ccccc2[N+](=O)[O-])c1	39.8µM	?	-	-	-	-
CCc1ccc(OCC(=O)NCc2ccco2)c(Br)c1	35µM	?	-	-	-	-
O=C(Cc1ccccc1)N1CCN=C1SCc1ccc([N+](=O)[O-])cc1	.	-	-	-	-90	-
Cc1ccnc(NC(=O)CCC(=O)N(CC(=O)NCCc2ccccc2)Cc2ccco2)c1	-	7.94µM	-	-	-	-
Cc1cc(C)c(-n2c(SCCS(=O)(=O)c3ccc(F)cc3)n[nH]c2=O)c(C)c1	.	14µM	.	-	.	-
CCn1nc(C)c(/C=N/NC(=O)Cn2nc(C)cc2C)c1C	-	-	-	-	-	-
Fc1ccccc1-n1[nH]nnc1=S	25µM	2.2µM	-	-	-	-
O=C(Nc1ccc(C(=O)O)cc1)/C(=C\c1cccc([N+](=O)[O-])c1)NC(=O)c1ccc(Br)o1	.	-	.	-	.	-
CCCOc1ccc(/C=N/NC(=O)CSCc2ccc([N+](=O)[O-])cc2)cc1OCC	-	-	-	-	-	-
Cc1ccc(NC(=O)OCc2ccccc2S(C)=O)cc1 (configuration not stated)	.	-	.	-	.	-
COc1ncc2nc(CCc3ccccc3)c(=O)n(C)c2n1	-	?	-	-	.	.
O=C(CN1CCC(n2nnc3cc(F)ccc32)CC1)NCc1ccco1	-	14µM	-	-	-118	-
O=C1NC(=Nc2ccccc2)S/C1=C\C=C\c1ccco1	28.2µM	-	?	-	?	-
COc1ccc(CCNCC(=O)Nc2ccc(C)c(S(=O)(=O)N(C)C)c2)cc1OC	.	15.8µM	.	-	.	-
COCC(=O)Nc1c(I)c(C(=O)NC[C@@H](O)CO)c(I)c(C(=O)N(C)C[C@@H](O)CO)c1I	-	-	-	-	.	-
NNC(=O)C=C1CCN(c2ncc(C(F)(F)F)cc2Cl)CC1	-	15.8µM	-	-	-	-
COc1ccc(NC(=O)CN2CCC3(O)CCCCC3C2c2ccccc2OC)cc1 (configuration not stated)	-	-	-	-	-	-
COc1ccc([N+](=O)[O-])cc1NC(=O)CCSCCc1ccccn1	.	-	.	-	.	-[21.1 µM]
N#C/C(C(=O)c1ccccc1)=C1/SC=C(N)N1c1ccccc1	20µM	3.2µM	-	-	-	-
CCN(C(=O)COC(=O)/C=C/c1cccc([N+](=O)[O-])c1)c1ccccc1	.	14.1µM	.	-	.	-
Cc1ccc(S(=O)(=O)CCSc2n[nH]c(=O)n2-c2ccccc2)cc1	.	20µM	.	-	.	-
